Several values for one entry are separate records, joined by “and”; a condition that tells them apart may be missing. Equal entries are not always repeated. Activity calls are given as the source filed them.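 Rule for the calls, unless noted: active = normalized viability below 100% at a tested concentration; inactive = the rest.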
Columns and labels:
[1] = sensitizers of A549 cells to miR-34 induction, primary screen, imaging, A549 dox-inducible miR-34, nuclei and caspase counts (AID 1347080;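 active = compounds whose cell count with miR-34 switched on is under 0.7 times the count with it off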); details: A549 miR-34 inducible, Hoechst nuclei count, 48 h
[2] = survival rescue of mitochondrial mutant cells in low glucose, primary screen, MELAS cybrids, Rieske KO mouse fibroblasts, CellTiter-Glo (AID 1508586;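 active = mean z-score across replicates of 1.96 or higher in either the MELAS or the Rieske mutant cell line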;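 note: z relative to plate mean and SD of compound and empty wells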)
[3] = ovarian cancer cell viability with rucaparib, profiling panel, oncology-focused library, rucaparib conditional (AID 1508598); details: patient-derived ovarian cancer cells, CellTiter-Glo viability, 144 h, stronger effect = lower value
[4] = LFS_MB_P medulloblastoma growth inhibition, cell-based, chromothripsis tumors, cisplatin or BGB combos (AID 1671449; in the data active = inhibition above about 80%;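 note: cells exposed for 96 hours; 0% = vehicle DMSO and 100% = killing by high DMSO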); details: LFS_MB_P medulloblastoma cells
[5] = HDN33 neuroblastoma growth inhibition, cell-based, chromothripsis tumors, cisplatin or BGB combos (AID 1671450; in the data active = inhibition above about 80%;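 note: cells exposed to compound for four days; 0% = vehicle DMSO and 100% = cell killing by high DMSO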); details: HDN33 neuroblastoma cells, stronger effect = higher value
[6] = ICB984 medulloblastoma cell growth inhibition, synergistic combos for chromothripsis tumors, cisplatin or BGB combos (AID 1671451; call rule not given here;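 note: cells exposed for 96 hours before readout; 0% = vehicle DMSO and 100% = killing by high DMSO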); details: ICB984 medulloblastoma cells, drug combinations, stronger effect = higher value
[7] = LFS_MB_1R medulloblastoma cell growth inhibition, synergistic combos for chromothripsis tumors, cisplatin or BGB combos (AID 1671452; in the data active = inhibition above about 80%;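 note: cells exposed for 96 hours before readout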); details: LFS_MB_1R medulloblastoma cells, stronger effect = higher value
[8] = HTB85 osteosarcoma cell growth inhibition, synergistic combos for chromothripsis tumors, BGB or cisplatin IC20 combos (AID 1671453; in the data active = inhibition above about 80%;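 note: cells exposed for 96 hours before readout; 0% = vehicle DMSO and 100% = high DMSO killing control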); details: HTB85 osteosarcoma cells, drug combinations, stronger effect = higher value
[9] = CRL2098 osteosarcoma cell growth inhibition, synergistic combos for chromothripsis tumors, BGB or cisplatin IC20 combos (AID 1671454; in the data active = inhibition above about 80%;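 note: cells exposed for 96 h before readout; 0% = vehicle DMSO and 100% = killing by high DMSO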); details: CRL2098 osteosarcoma cells, drug combinations, stronger effect = higher value
[10] = HD-MB03 medulloblastoma cell growth inhibition, synergistic combos for chromothripsis tumors, BGB or cisplatin IC20 combos (AID 1671455; in the data active = inhibition above about 83%;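 note: 0% = vehicle DMSO and 100% = high DMSO as cytotoxic control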); details: HD-MB03 medulloblastoma cells, stronger effect = higher value
[11] = UWB1.289 ovarian carcinoma cell growth inhibition, synergistic combos for chromothripsis tumors, BGB or cisplatin combos (AID 1671456; in the data active = inhibition above about 80%;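 note: cells exposed to compound for four days; 0% = vehicle DMSO and 100% = killing by high DMSO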); details: UWB1.289 ovarian carcinoma cells, stronger effect = higher value
[12] = LFS_MB_2R medulloblastoma cell growth inhibition, synergistic combos for chromothripsis tumors, cisplatin combos (AID 1671457; in the data active = inhibition above about 80%;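 note: cells exposed to compound for four days before readout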); details: LFS_MB_2R medulloblastoma cells, stronger effect = higher value
[13] = MDA-MB-436 breast carcinoma cell growth inhibition, synergistic combos for chromothripsis tumors, BGB or cisplatin combos (AID 1671458; call rule not given here;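 note: cells exposed for 96 hours; 0% = vehicle DMSO and 100% = killing by high DMSO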); details: MDA-MB-436 breast carcinoma growth inhibition, drug combinations, stronger effect = higher value
[14] = UWB1.289_BRCA1 ovarian cancer growth, cell-based, BGB or cisplatin combinations (AID 1671459; in the data active = inhibition above about 80%); details: UWB1.289 BRCA1 ovarian carcinoma, drug combinations, stronger effect = higher value
[15] = growth inhibition of BT084 medulloblastoma cells, cell-based, ICGC_MB145, cisplatin and BGB IC40 combos (AID 1671461; in the data active = inhibition above about 80%;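 note: cells exposed to drugs for 96 hours; 0% = vehicle DMSO and 100% = high DMSO full killing control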); details: drug combinations, stronger effect = higher value
[16] = growth inhibition of RCMB18 medulloblastoma cells, cell-based, cisplatin and BGB IC40 combos (AID 1671462; in the data active = inhibition above about 80%;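 note: cells exposed to compound for four days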); details: stronger effect = higher value
[17] = growth inhibition of CRL1545 osteosarcoma cells, cell-based, cisplatin and BGB IC20 combos (AID 1671464; in the data active = inhibition above about 80%;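 note: cells exposed to compound for 96 hours before readout; 0% = vehicle DMSO and 100% = high DMSO killing control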); details: stronger effect = higher value
[18] = measured here: combination with BGB IC40, at 0.05 µM
[19] = measured here: with BGB IC20 combination, at 0.5 µM
[20] = measured here: with cisplatin IC20 combination, at 0.5 µM
[21] = measured here: combination with cisplatin, at 0.5 µM
[22] = measured here: combination with cisplatin, at 5 µM

Q: Which results are given for `C[C@@]1(c2nc3c(C(N)=O)cccc3[nH]2)CCCN1`?
A: fold change ([1]; stronger effect = lower value, cell number ratio, induced over uninduced): 0.941 (inactive); fold change ([1]; measured here: relative caspase fold change +Dox/-Dox): 1.01; cell count ([1]; measured here: total cells with miR-34 induction, stronger effect = lower value): 6840; cell count ([1]; measured here: total cells without miR-34 induction): 7270; z-score ([2]; MELAS cybrid survival, CellTiter-Glo 48 h, stronger effect = higher value): -0.268 (inactive); z-score ([2]; Rieske KO mouse fibroblast survival, CellTiter-Glo 72 h): 0.497; viability ([3]; at 0.000305 µM, OCI-C5x cells, with rucaparib 10 µM, 100% = cells with rucaparib alone): 125% (inactive); viability ([3]; at 0.000305 µM, OCI-C5x cells, without rucaparib): 110% (inactive); viability ([3]; at 0.000305 µM, OCI-P5x cells, with rucaparib 20 µM, 100% = cells with rucaparib alone): 108% (inactive); viability ([3]; at 0.000305 µM, OCI-P5x cells, without rucaparib): 83.4% (active); viability ([3]; at 0.00122 µM, OCI-C5x cells, with rucaparib 10 µM, 100% = cells with rucaparib alone): 114% (inactive); viability ([3]; at 0.00122 µM, OCI-C5x cells, without rucaparib): 114% (inactive); viability ([3]; at 0.00122 µM, OCI-P5x cells, with rucaparib 20 µM, 100% = cells with rucaparib alone): 97.2% (active); viability ([3]; at 0.00122 µM, OCI-P5x cells, without rucaparib): 101% (inactive); viability ([3]; at 0.00488 µM, OCI-C5x cells, with rucaparib 10 µM, 100% = cells with rucaparib alone): 122% (inactive); viability ([3]; at 0.00488 µM, OCI-C5x cells, without rucaparib): 109% (inactive); viability ([3]; at 0.00488 µM, OCI-P5x cells, with rucaparib 20 µM, 100% = cells with rucaparib alone): 106% (inactive); viability ([3]; at 0.00488 µM, OCI-P5x cells, without rucaparib): 102% (inactive); viability ([3]; at 0.0195 µM, OCI-C5x cells, with rucaparib 10 µM, 100% = cells with rucaparib alone): 121% (inactive); viability ([3]; at 0.0195 µM, OCI-C5x cells, without rucaparib): 106% (inactive); viability ([3]; at 0.0195 µM, OCI-P5x cells, with rucaparib 20 µM, 100% = cells with rucaparib alone): 98.2% (active); viability ([3]; at 0.0195 µM, OCI-P5x cells, without rucaparib): 95.2% (active); viability ([3]; at 0.0781 µM, OCI-C5x cells, with rucaparib 10 µM, 100% = cells with rucaparib alone): 120% (inactive); viability ([3]; at 0.0781 µM, OCI-C5x cells, without rucaparib): 104% (inactive); viability ([3]; at 0.0781 µM, OCI-P5x cells, with rucaparib 20 µM, 100% = cells with rucaparib alone): 91.6% (active); viability ([3]; at 0.0781 µM, OCI-P5x cells, without rucaparib): 102% (inactive); viability ([3]; at 0.313 µM, OCI-C5x cells, with rucaparib 10 µM, 100% = cells with rucaparib alone): 132% (inactive); viability ([3]; at 0.313 µM, OCI-C5x cells, without rucaparib): 102% (inactive); viability ([3]; at 0.313 µM, OCI-P5x cells, with rucaparib 20 µM, 100% = cells with rucaparib alone): 98.3% (active); viability ([3]; at 0.313 µM, OCI-P5x cells, without rucaparib): 91% (active); viability ([3]; at 1.25 µM, OCI-C5x cells, with rucaparib 10 µM, 100% = cells with rucaparib alone): 111% (inactive); viability ([3]; at 1.25 µM, OCI-C5x cells, without rucaparib): 108% (inactive); viability ([3]; at 1.25 µM, OCI-P5x cells, with rucaparib 20 µM, 100% = cells with rucaparib alone): 90% (active); viability ([3]; at 1.25 µM, OCI-P5x cells, without rucaparib): 87.4% (active); viability ([3]; at 5 µM, OCI-C5x cells, with rucaparib 10 µM, 100% = cells with rucaparib alone): 123% (inactive); viability ([3]; at 5 µM, OCI-C5x cells, without rucaparib): 108% (inactive); viability ([3]; at 5 µM, OCI-P5x cells, with rucaparib 20 µM, 100% = cells with rucaparib alone): 80.7% (active); viability ([3]; at 5 µM, OCI-P5x cells, without rucaparib): 91.4% (active); inhibition ([4]; at 0.5 µM, stronger effect = higher value): -30.4% (inactive) and -7.42% (inactive); inhibition ([4]; measured here: combination with BGB IC20, at 0.005 µM): 18.7% and -30.5%; inhibition ([4]; measured here: combination with BGB IC40, at 0.005 µM): -17.7% and -33.9%; inhibition [4, 18]: 4.58% and -46.4%; inhibition ([4]; measured here: combination with cisplatin, at 0.5 µM, stronger effect = higher value): -30.4% and -24.5%; inhibition ([4]; measured here: combination with cisplatin, at 5 µM, stronger effect = higher value): -24.1% and -57.4%; inhibition ([5]; BGB combo, at 5 µM): -38.7% and -21.7%; inhibition ([5]; at 0.5 µM): -18.6% (inactive) and -27.5% (inactive); inhibition ([5]; cisplatin combo, at 5 µM): -25% and 2.08%; inhibition [5, 19]: -20.1% and -23.6%; inhibition [5, 20]: -10.4% and -15.2%; inhibition ([5]; single agent, at 5 µM): -35.1% and -10.6%; inhibition ([6]; BGB IC20 combo, at 0.005 µM): -43.5% and -1.75%; inhibition ([6]; BGB IC40 combo, at 0.005 µM): -45.8% and -18.7%; inhibition ([6]; BGB IC40 combo, at 0.05 µM): -19.5% and -39.6%; inhibition ([6]; at 0.5 µM): -17.4% (inactive) and -39% (inactive); inhibition ([6]; cisplatin combo, at 0.05 µM): -25.6% and -44.6%; inhibition ([6]; cisplatin combo, at 0.5 µM): -23.4% and -27.8%; inhibition ([6]; cisplatin combo, at 5 µM): -25.3% and -24.6%; inhibition ([6]; measured here: 5 uM single agent, at 5 µM): -15.1% and -18.4%; inhibition ([7]; at 0.5 µM): -10.8% (inactive) and -21.8% (inactive); inhibition [7, 18]: 5.8% and -13.2%; inhibition [7, 21]: -30.9% and -32.1%; inhibition [7, 22]: -34.7% and -78.6%; inhibition ([8]; at 0.5 µM): -28.2% (inactive) and -8.28% (inactive); inhibition ([8]; measured here: with BGB IC20, at 0.5 µM): -26.4% and -15.6%; inhibition ([8]; measured here: with BGB IC20, at 5 µM): -37.2% and -23.1%; inhibition ([8]; measured here: with cisplatin IC20, at 0.5 µM): -25.2% and -2.08%; inhibition ([8]; measured here: with cisplatin IC20, at 5 µM): -5% and -37.1%; inhibition ([8]; single agent, at 5 µM): -8.07% and -11.2%; inhibition ([9]; at 0.5 µM): -55.3% (inactive) and -67.8% (inactive); inhibition ([9]; measured here: combination with BGB at IC20, at 0.5 µM): -51.9% and -45%; inhibition ([9]; measured here: combination with cisplatin at IC20, at 0.5 µM): -90.3% and -100%; inhibition ([10]; at 0.5 µM): -10.9% (inactive) and -9.85% (inactive); inhibition ([10]; measured here: combo with BGB at IC20, at 0.5 µM): -9.31% and -21.4%; inhibition ([10]; measured here: combo with cisplatin at IC20, at 0.5 µM): -20.2% and -6.83%; inhibition ([11]; at 0.5 µM): -10.2% (inactive) and 3.78% (inactive); inhibition ([11]; measured here: inhibition with BGB combination, at 0.05 µM): -8.84% and -23.2%; inhibition ([11]; measured here: inhibition with cisplatin combination, at 0.05 µM): -15.9% and -9.39%; inhibition ([12]; at 0.5 µM): -15.2% (inactive) and -24.4% (inactive); inhibition [12, 21]: -24.8% and -30.4%; inhibition [12, 22]: -13.3% and -26.2%; inhibition ([13]; at 0.5 µM): 4.59% (inactive) and -23.4% (inactive); inhibition ([13]; measured here: BGB combination, at 0.5 µM): -1.87% and -40.7%; inhibition ([13]; measured here: BGB combination, at 5 µM): 2.42% and -13.4%; inhibition ([13]; measured here: cisplatin combination, at 0.5 µM): -2.04% and -27.9%; inhibition ([13]; measured here: cisplatin combination, at 5 µM): -0.972% and -36.3%; inhibition ([14]; BGB combination, concentration series, at 5 µM): -24.7% and -7.53%; inhibition ([14]; at 0.5 µM): -10.7% (inactive) and -7.52% (inactive); inhibition ([14]; cisplatin combination, concentration series, at 5 µM): -27.7% and -31.9%; inhibition ([15]; at 0.5 µM): -3.53% (inactive) and 6.53% (inactive); inhibition ([15]; cisplatin combination, at 0.5 µM): -17.4% and -25.6%; inhibition ([15]; cisplatin combination, at 5 µM): -105% and -12.9%; inhibition ([15]; measured here: BGB IC40 combination 0.05 uM, at 0.05 µM): -13.2% and 18.5%; inhibition ([15]; single agent, at 5 µM): 2.42% and -15%; inhibition ([16]; at 0.5 µM): -29.1% (inactive) and -18.3% (inactive); inhibition ([16]; cisplatin combo, at 5 µM): -12.7% and -24.7%; inhibition ([16]; measured here: BGB IC40 combination, at 0.05 µM): 9.85% and -28.2%; inhibition [16, 21]: -32.2% and 3.58%; inhibition ([16]; single agent, at 5 µM): -6.99% and -21%; inhibition ([17]; at 0.5 µM): -24.4% (inactive) and -51.1% (inactive); inhibition [17, 19]: -33.5% and -35.5%; inhibition [17, 20]: -21.8% and -61.5%; inhibition ([17]; single agent, at 0.05 µM): -21.6% and -35.7%; inhibition ([17]; single agent, at 5 µM): 11.5% and 14.2%
